# High-throughput results (PubChem)
# Rows were chosen to be rich in hits. Some 27% of all compounds tested hit in one or more screens of this group.
# CYP2C19 inh = blockers of cytochrome P450 2C19 activity – biochemical, luminescence, ADME assay, primary screen. P33261. CYP2C19 Supersomes, luciferin-H EGE luminescence, 30 min. inhibition, % at 5 µM. actives 21% (n = 96,000);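 active = CYP2C19 inhibition above a set limit at 5 µM in the primary screen, cut at about 50% in these data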;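 also: plate controls were negative control wells for no effect and 2.5 mM tranylcypromine positive control for full effect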
# CYP2C9 inhib = blockers of cytochrome P450 2C9 activity – biochemical, luminescence, ADME assay, primary screen; CYP2C9 Supersomes, luciferin-H conversion; inhibition, % at 5 µM; actives 20% (n = 96,000); AID 777, 2007;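 active = blocking of liver enzyme CYP2C9 beyond about 50% at 5 µM, limit read from the data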
# CYP2C9 act = human CYP2C9 activators, primary screen, biochemical, luminescence; actives 1.4% (n = 96,000); AID 1024, 2008; activation factor at 5 µM; recombinant CYP2C9, luciferin-H conversion; stronger effect = higher value; factor 1 = untreated enzyme, 0 = blocked;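 active = activation factor of 2 or more for CYP2C9 at a 5 µM dose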;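 also: 0 = sulfaphenazole-blocked wells and 1 = vehicle-only wells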
# Cav3 T inh = Cav3.2 calcium influx blockers – cell-based, Fluo-4 calcium fluorescence, FDSS, MLSMR library, primary screen; Voltage-dependent T-type calcium channel subunit alpha-1H (Homo sapiens), O95180; Cav3.2-expressing cells; stronger effect = lower value; B-score at 10 µM; actives 4% (n = 100,000);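 active = single-dose well whose peak fluorescence ratio is a statistical outlier from its plate by either plate-standardised score or position-corrected B-score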
# Target sequence (O95180 whole entry, looked up): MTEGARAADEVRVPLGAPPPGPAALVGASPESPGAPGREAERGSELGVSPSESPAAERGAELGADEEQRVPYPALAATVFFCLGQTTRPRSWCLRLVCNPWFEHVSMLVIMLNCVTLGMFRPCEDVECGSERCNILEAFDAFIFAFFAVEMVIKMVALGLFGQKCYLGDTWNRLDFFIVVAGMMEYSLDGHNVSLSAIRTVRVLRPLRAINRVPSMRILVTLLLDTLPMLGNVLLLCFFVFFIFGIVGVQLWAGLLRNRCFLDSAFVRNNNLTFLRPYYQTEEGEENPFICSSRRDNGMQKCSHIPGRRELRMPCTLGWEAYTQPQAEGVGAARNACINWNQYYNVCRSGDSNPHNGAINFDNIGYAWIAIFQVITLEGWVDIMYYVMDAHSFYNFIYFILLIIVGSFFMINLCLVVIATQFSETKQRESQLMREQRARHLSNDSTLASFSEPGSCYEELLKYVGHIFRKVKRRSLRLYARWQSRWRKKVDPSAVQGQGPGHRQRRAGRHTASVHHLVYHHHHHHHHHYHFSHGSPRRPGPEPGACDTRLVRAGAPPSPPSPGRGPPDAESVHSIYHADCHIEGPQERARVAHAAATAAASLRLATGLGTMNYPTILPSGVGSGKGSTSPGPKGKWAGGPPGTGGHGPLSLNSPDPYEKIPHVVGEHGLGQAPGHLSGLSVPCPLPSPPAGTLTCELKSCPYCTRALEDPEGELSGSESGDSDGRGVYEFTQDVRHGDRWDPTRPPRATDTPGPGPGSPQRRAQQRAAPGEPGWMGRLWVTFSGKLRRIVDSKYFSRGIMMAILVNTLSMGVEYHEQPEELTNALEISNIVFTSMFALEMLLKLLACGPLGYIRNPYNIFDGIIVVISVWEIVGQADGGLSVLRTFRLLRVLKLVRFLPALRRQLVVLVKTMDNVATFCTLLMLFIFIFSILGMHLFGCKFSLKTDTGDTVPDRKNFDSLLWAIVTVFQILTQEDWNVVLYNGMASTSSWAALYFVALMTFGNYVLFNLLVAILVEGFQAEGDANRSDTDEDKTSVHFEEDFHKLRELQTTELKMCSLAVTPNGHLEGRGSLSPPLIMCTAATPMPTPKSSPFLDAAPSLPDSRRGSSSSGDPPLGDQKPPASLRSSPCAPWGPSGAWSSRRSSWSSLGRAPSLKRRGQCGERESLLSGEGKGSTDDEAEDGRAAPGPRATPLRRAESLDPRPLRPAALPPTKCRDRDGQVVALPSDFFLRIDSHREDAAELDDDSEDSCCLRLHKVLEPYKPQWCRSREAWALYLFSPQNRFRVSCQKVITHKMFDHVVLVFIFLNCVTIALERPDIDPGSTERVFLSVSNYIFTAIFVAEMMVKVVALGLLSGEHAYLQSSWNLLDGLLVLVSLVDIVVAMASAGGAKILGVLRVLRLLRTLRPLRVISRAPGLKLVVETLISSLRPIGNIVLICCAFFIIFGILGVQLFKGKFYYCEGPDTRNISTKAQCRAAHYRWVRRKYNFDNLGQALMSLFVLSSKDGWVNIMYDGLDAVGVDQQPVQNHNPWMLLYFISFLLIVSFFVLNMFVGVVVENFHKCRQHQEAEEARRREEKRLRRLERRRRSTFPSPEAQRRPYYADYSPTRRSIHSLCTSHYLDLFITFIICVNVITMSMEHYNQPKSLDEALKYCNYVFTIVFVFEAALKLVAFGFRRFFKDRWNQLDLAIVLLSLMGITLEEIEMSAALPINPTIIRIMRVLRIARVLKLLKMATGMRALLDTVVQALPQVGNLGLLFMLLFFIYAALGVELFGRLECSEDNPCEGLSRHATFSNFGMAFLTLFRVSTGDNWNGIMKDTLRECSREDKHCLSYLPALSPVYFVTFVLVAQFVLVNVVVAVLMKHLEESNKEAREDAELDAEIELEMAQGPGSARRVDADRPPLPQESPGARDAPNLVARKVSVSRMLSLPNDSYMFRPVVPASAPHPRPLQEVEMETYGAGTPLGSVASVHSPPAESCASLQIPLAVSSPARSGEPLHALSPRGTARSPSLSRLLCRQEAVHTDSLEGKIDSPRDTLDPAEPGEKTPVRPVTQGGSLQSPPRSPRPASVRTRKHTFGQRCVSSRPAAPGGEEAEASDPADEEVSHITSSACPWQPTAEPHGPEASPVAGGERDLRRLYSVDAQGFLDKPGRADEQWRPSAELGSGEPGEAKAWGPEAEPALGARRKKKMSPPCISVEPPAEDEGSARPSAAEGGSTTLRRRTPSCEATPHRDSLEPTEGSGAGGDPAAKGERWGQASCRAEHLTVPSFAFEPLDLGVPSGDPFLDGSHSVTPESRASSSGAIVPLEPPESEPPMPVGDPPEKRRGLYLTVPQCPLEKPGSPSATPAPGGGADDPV
# CYP2C19 act = human CYP2C19 activators, primary screen, biochemical, luminescence. Cytochrome P450 2C19 (Homo sapiens), P33261. recombinant CYP2C19, luciferin-H EGE luminescence; stronger effect = higher value; 0 = fully inhibited enzyme, 1 = untreated enzyme. activation factor at 5 µM. 96,000 tested, under 10 active;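 active = activation factor of at least 2 at 5 µM in the primary screen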;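 also: 0 = wells with 2.5 mM tranylcypromine and 1 = vehicle-only wells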
# An asterisk follows results filed as active; nt = no result given.
SMILES,CYP2C19 inh,CYP2C9 inhib,CYP2C9 act,Cav3 T inh,CYP2C19 act
O=C1CC(N2CCN(c3cccc(C(F)(F)F)c3)CC2)C(=O)N1c1ccccc1F (stereo not drawn),47,84*,0.2,-3.2*,0.5
Cc1ccc2nc(N3C(=O)C(O)=C(C(=O)c4cc5ccccc5o4)C3c3cccs3)sc2c1 (stereo not drawn),-19,-8,1.1,nt,1.2
Cc1ccc(-c2nnn(CC(=O)N(CC(=O)NC(C)C)c3cnc4ccccc4c3)n2)o1,10,29,0.7,-0.34,0.9
COC(=O)c1cc(NC(=O)Nc2cc(OC)ccc2OC)cc(C(=O)OC)c1,42,51*,0.5,-0.69,0.6
Cc1ccc(-c2nn(C)c(=O)c3ccccc23)cc1CNC(=O)c1ccco1,15,32,0.7,0.96,0.9
Cc1ccc(NC(=O)CSc2nnc(CNC(=O)c3c(F)cccc3Cl)o2)cc1,41,73*,0.3,0.15,0.6
COC(=O)c1ccc(CSc2nc3ccccc3c(=O)n2Cc2ccco2)o1,97*,100*,0,-2.5,0
CC1CCN(C(=O)CCCNC(=O)Cn2cnc3sc4c(c3c2=O)CCCC4)CC1,23,27,0.7,nt,0.8
COc1ccc(OC)c(NC(=O)C2C3CCC(O3)C2C(=O)O)c1 (stereo not drawn),2,3,1,nt,1
O=C(CCC(=O)Nc1ccccc1)N/N=C/c1ccco1,nt,nt,nt,0.08,nt
Cc1ccc2c(c1)C(c1ccccc1)N(C(=O)c1ccc(Br)o1)CC(=O)N2 (stereo not drawn),42,74*,0.3,nt,0.6
C=CCn1c(SCC(=O)c2cc(C)n(CC3CCCO3)c2C)nnc1-c1ccccc1 (stereo not drawn),73*,8,0.9,0.66,0.3
Cn1c(=O)c2cn(Cc3ccc(Cl)cc3)cc2n(C)c1=O,63*,58*,0.4,-0.24,0.4
O=C(c1cc(-c2ccccn2)nc2ccc(Br)cc12)N1CCc2ccccc2C1,87*,89*,0.1,nt,0.1
COc1ccc(OC)c(C(c2nnnn2C2CCCC2)N2CCN(c3ccc(F)cc3)CC2)c1 (stereo not drawn),81*,63*,0.4,-9.4*,0.2
CCn1c2ccccc2c2cc(NC(=O)c3ccc(Br)o3)ccc21,77*,1,1,-0.98,0.2
Cc1ccccc1N(CC(=O)N/N=C/c1ccc(F)cc1)C(=O)c1ccccc1,80*,95*,0.1,-5.6*,0.2
CCOC(=O)CNC(=O)CSc1nc2cccnc2n1C,32,-5,1.1,0.55,0.7
C[C@@H]1C[C@H]2[C@@H]3CCC4=CC(=O)C=C[C@]4(C)[C@@]3(F)[C@@H](O)C[C@]2(C)[C@H]1C(=O)CO,nt,nt,nt,0.082,nt
Cc1cc(/C=C(/C#N)c2nc3ccccc3[nH]2)c(C)n1-c1cccc([N+](=O)[O-])c1,40,81*,0.2,-11*,0.6
CC1(C)CC2(CC(c3cccs3)c3cc(Cl)c(O)cc3O2)NC(=S)N1 (stereo not drawn),8,19,0.8,nt,0.9
O=C(Nc1ccc(N2CCN(Cc3ccccc3)CC2)cc1)c1ncn[nH]1,-1,-7,1.1,2.1,1
CC1CCCC(NC(=O)Cn2cc3c(n2)CCCCC3)C1C (stereo not drawn),-1,-45,1.4,-2.1,1
O=C(Nc1ccc(-n2cnnn2)cc1)C1CCC1,51*,39,0.6,1.2,0.5
CCCc1[nH]nc2c1C(c1ccc(O)c(OC)c1)C(C#N)=C(N)O2 (stereo not drawn),60*,24,0.8,nt,0.4
SMILES,CYP2C19 inh,CYP2C9 inhib,CYP2C9 act,Cav3 T inh,CYP2C19 act
CC1CCN(S(=O)(=O)c2ccc(NC(=O)c3cccs3)cc2)CC1,84*,96*,0,-2.5,0.2
Cc1cccc(CN(C)CCc2ccccn2)c1,21,-5,1.1,0.45,0.8
S=C(c1ccc2c(c1)OCO2)N1CCCC1,41,2,1,0.91,0.6
Cc1ccc(C(=O)NC=C(Cl)Cl)cc1,11,4,1,-1.3,0.9
CNC(=O)CC(C(=O)O)c1ccc(OC(C)C)cc1 (stereo not drawn),4,16,0.8,0.15,1
CN1CCN(C(=O)c2ccc(N(Cc3ccccc3Cl)S(C)(=O)=O)cc2)CC1,12,22,0.8,0.081,0.9
O=C1CC(c2ccco2)CC(O)=C1C=Nc1cc(Cl)ccc1O (stereo not drawn),38,73*,0.3,nt,0.6
